# Test results reported in PMC4552634, “A New Set of Chemical Starting Points with Plasmodium falciparum Transmission-Blocking Potential for Antimalarial Drug Discovery” (PLoS ONE, 2015).
# The whole screen tested about 13,000 compounds, of which about 3,200 (25%) showed an effect of 50% or more. The list shows a part of the results.
# Test system: P. falciparum stage V gametocytes
# Parameters: BacTiter-Glo ATP luminescence viability of purified stage V gametocytes in 384-well plates, per cent inhibition versus DMSO
# Conditions: 48 h, 5 µM; inhibitor
row,Compound,% Inhibition [%]
1,COc1ccc(-c2cccc(NC(=O)c3ccc(Cl)cc3)c2)cc1CN1CCNCC1 [TCMDC-132601],95.75
2,Clc1ccccc1CCNCC1CCN(CC2CCCCC2)CC1 [TCMDC-141344],100.3
3,CCc1cc2c(Sc3nc4ccccc4[nH]3)ncnc2s1 [TCMDC-124553],60.6
4,Cc1cc(CN2CC[C@H](NC(=O)c3ccc(Cl)c(Cl)c3)C2)ccc1OC1CCN(Cc2ccccc2)CC1 [TCMDC-140282],-33.37
5,Nc1c2ccccc2nc2cc([N+](=O)[O-])ccc12 [TCMDC-132031],75.87
6,COc1cccc2c(NCc3ccccc3)nc(NCCCN3CCCCC3C)nc12 (centres unmarked) [TCMDC-137782],79.04
7,CN1CCC(NCc2cccc(-c3ccc(S(=O)(=O)NCCN4CCCC4)s3)c2)CC1 [TCMDC-132218],98.17
8,COc1cc(C)nc2ccc(NC(=O)c3cc([N+](=O)[O-])cc([N+](=O)[O-])c3)cc12 [TCMDC-139382],32.9
9,Cc1cccc(CN2CCC(C(=O)Nc3ccc(-c4nc5ccccc5[nH]4)cc3)CC2)n1 [TCMDC-124614],-28.63
10,CCCc1cc(OC)c(CC2c3cc(O)c(C)cc3CCN2C)cc1OC (stereo not drawn) [TCMDC-137164],-32.49
11,COc1ccccc1CCC(C)(C)NC(=O)CC(CCc1ccccc1)Nc1ccc(C#N)c2ccccc12 (centres unmarked) [TCMDC-132307],13.06
12,CCOC(=O)C1=C(C)NC(C)=C(C(=O)OCC)C1(C(=O)OCc1ccccc1)c1cccc(C(F)(F)F)c1 [TCMDC-132060],-16.58
13,CN1CCCN(Cc2ccc(-c3ccc(NC(=O)c4cccc(Cl)c4)cc3)cc2)CC1 [TCMDC-132591],42.97
14,CC(=O)Nc1ncc(C(=O)Nc2cccc(-c3ccc(-c4nc5ccc(C(F)(F)F)cc5[nH]4)cc3)c2)s1 [TCMDC-136921],-28
15,CC(=O)Nc1ccc(C(=O)Nc2cccc(-c3ccc(-c4nc5ccccc5[nH]4)s3)c2)cn1 [TCMDC-136821],24.61
16,O=C1OC2(CN1CC1CCN(Cc3ccc(O)c(Cl)c3)CC1)c1ccccc1-c1ccccc12 [TCMDC-136071],20.11
17,CC[C@H]1CN2CC[C@H]1C[C@H]2[C@H](O)c1cc(-c2ccc3ccccc3c2)nc2ccc(OC)cc12 [TCMDC-141213],91.14
18,Cc1ccccc1CCNC(=O)c1ccc(N2CCN(c3ccncc3)CC2)nc1 [TCMDC-134588],6.86
19,C=CCCCNCC(NCCCNc1cc(=O)c2ccccc2[nH]1)c1cc(Br)cc(Br)c1 (centres unmarked) [TCMDC-140371],-52.81
20,O=C(Nc1cccc(-c2csc(NC(=O)c3ccc4ccccc4c3)n2)c1)c1ccc2ccccc2c1 [TCMDC-124033],-5.611
21,Cc1nc(N)nc(N)c1OCCCOc1ccccc1Br [TCMDC-131364],-0.5645
22,COc1ccc(NC(=O)Nc2cccc(-c3cccc(-c4nc5c(C)cccc5[nH]4)c3)c2)cc1 [TCMDC-133247],-12.94

row,Compound,% Inhibition [%]
1,Clc1ccc(-c2csc3ncnc(Cl)c23)cc1 [TCMDC-123811],48.01
2,CCCCc1cc(NCC)nc(Nc2ccc(OC)cc2)n1 [TCMDC-133991],-52.54
3,COc1cc(-c2cc3cc(Cl)c(Cl)cc3[nH]2)ccc1C(=O)NC1CCN(Cc2ccccc2)CC1 [TCMDC-141288],-32.17
4,Cc1ccc(-c2nnc3c4ccccc4c(C)nn23)cc1S(=O)(=O)N1CCN(CCO)CC1 [TCMDC-124482],63.32
5,O=C(c1ccc([N+](=O)[O-])o1)N1CCN(c2ccccc2)CC1 [TCMDC-125833],2.332
6,CCN1CCN(CC(O)CNC(=O)Nc2ccc(Cl)cc2)CC1 (centres unmarked) [TCMDC-134634],26.07
7,O=C(OCC1CCN(Cc2ccccc2)C1)c1ccc(Cl)cc1 (centres unmarked) [TCMDC-138995],-9.252
8,CC(=O)C=C1CC(=O)N(C[C@@H](O)[C@H]2O[C@@H]3OC(C)(C)O[C@@H]3[C@H]2O)c2ccccc2N1 [TCMDC-138271],11.95
9,COc1cccc(C(=O)NCc2n[nH]c(=S)n2-c2ccc(Cl)c(Cl)c2)c1 [TCMDC-123816],81.2
10,CCOC(=O)c1ccc(NC(=O)Nc2ccc(-c3cccc(-c4nc5ccc(F)cc5[nH]4)c3)cc2)cc1 [TCMDC-133269],-27.05
11,CC(=O)Nc1cccc(CNc2cc(C)nc(Nc3ccc(C)cc3)n2)c1 [TCMDC-133461],27.64
12,Cc1cc(CNCCCCCCNCc2ccc(-c3ccccc3)cc2)ccc1O [TCMDC-140412],99.09
13,CC(C)c1ccc(CN2CCC(NC(=O)c3ccc(-c4ccccc4F)s3)CC2)cc1 [TCMDC-134345],-26.31
14,Cc1cccc(Nc2nc(N[C@@H]3CCCNC3)nc3cc[nH]c(=O)c23)c1 [TCMDC-134835],-44.23
15,CCCCCCCn1c(=O)c(C(=O)Nc2c(C)cccc2C)c(O)c2ccccc21 [TCMDC-124465],13.41
16,CSC1=NC(=Nc2ccccc2C)C2(CCC(C(C)(C)C)CC2)N1c1ccccc1Cl (centres unmarked) [TCMDC-124136],53.76
17,Cc1ccc(C2CCN(CCCCNC(=O)c3ccc(-c4ccc(C(F)(F)F)cc4)cc3)CC2)c(O)c1 [TCMDC-138538],45.11
18,CCc1ccc2nc(-c3ccc(F)cc3)nc(SCC(=O)Nc3sc(C)c(C)c3C#N)c2c1 [TCMDC-125430],16.25
19,CC(=O)N[C@H](C(=O)Nc1ccc(-c2ccc(-c3nc4ccc(C(F)(F)F)cc4[nH]3)cc2)cc1)C(C)C [TCMDC-136854],-3.438
20,CC(C)(C)c1ccc(CN2CCCCC(NC(=O)c3cc(-c4ccccc4F)cs3)C2)cc1 (stereo not drawn) [TCMDC-134465],82.77
21,Cc1cc(O)c(CN(C)Cc2ccc3c(c2)OCCO3)cc1C(C)C [TCMDC-124884],16.52
22,CCN(CC)CCNC(=O)/C(=C/C=C/c1cc2cc(Cl)c(Cl)cc2[nH]1)OC [TCMDC-139013],-18.02
